HttQ103 aggreg: qHTS Multiplex Assay to Identify Dual Action Probes in a Cell Model of Huntington: Aggregate Formation (GFP); PC12 HttQ103-GFP aggregates, Acumen cytometry, 40 h; Potency, µM (doses to about 46.1 µM), for the others: at the top dose activity change, negative = inhibition, actives largely listed as inhibitors; 220,000 compounds, 1.1% hits; AID 1688, 2009; also: potency is read from the fitted curve at half-maximal effect; % is scaled to controls: 0 for no effect and ±100 for the full control effect; nearly all actives have a fitted effect of over 60% in size
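PC12 cells stably carrying ecdysone-inducible HTT exon 1 Q103–GFP were induced with tebufenozide (100 nM final) and treated with library compounds in titration. GFP aggregates in lysates were counted by laser scanning cytometry.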
HPGD inh: qHTS Assay for Inhibitors of HPGD (15-Hydroxyprostaglandin Dehydrogenase); 15-hydroxyprostaglandin dehydrogenase [NAD(+)] (Homo sapiens), P15428; purified HPGD, NADH fluorescence kinetic, PGE2 substrate; Potency, µM, for inactives: at the highest dose activity change, negative = inhibition, most hits filed as inhibitors; 150,000 compounds, 4.3% hits; AID 894, 2007; active = well fitted inhibition curve with a large enough effect, not every such curve was filed as active; inconclusive = small, poorly fitted or top-dose-only effect, or another doubt; inactive = no such curve, though single readings can be large or run the other way; also: potency is read from the fitted curve at half-maximal effect; % is scaled to controls: 0 for no effect and ±100 for the full control effect
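20 nM HPGD preincubated 15 min at room temperature with compound in 50 mM Tris-HCl pH 8, 0.01% Tween 20. Started with 1 mM NAD+ and 30 uM prostaglandin E2; NADH fluorescence (360/450 nm) read 5 times over 30-s intervals, last minus first.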
ALDH1A1 block: qHTS Assay for Inhibitors of Aldehyde Dehydrogenase 1 (ALDH1A1) | Aldehyde dehydrogenase 1A1 (Homo sapiens), P00352 | Purified ALDH1A1, NADH fluorescence, propionaldehyde substrate | Potency, µM (top dose mostly 75.3 µM), inactives show at the highest dose activity, negative = inhibition, most hits filed as inhibitors | 220,000 compounds, 7.3% hits; active = well fitted inhibition curve with a large enough effect, not every such curve was filed as active; inconclusive = small, poorly fitted or top-dose-only effect, or another doubt; inactive = no such curve, though single readings can be large or run the other way;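 also: potency is read from the fitted curve at half-maximal effect; plate controls were no enzyme wells and a reference inhibitor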
CBFb-RUNX1 inh: qHTS Assay for Compounds Blocking the Interaction Between CBF-beta and RUNX1 for the Treatment of Acute Myeloid Leukemia; Runt-related transcription factor 1 (Homo sapiens) + Core-binding factor subunit beta …; AlphaScreen CBFb-His/RUNX1-biotin binding, biochemical; Potency, µM (top dose mostly 59.8 µM), for the others: at the top dose activity, negative = inhibition, usual class: inhibitors; 230,000 tested, under 10 active; also: % of control where 0% means no effect
Target sequence (Q01196 whole entry, looked up): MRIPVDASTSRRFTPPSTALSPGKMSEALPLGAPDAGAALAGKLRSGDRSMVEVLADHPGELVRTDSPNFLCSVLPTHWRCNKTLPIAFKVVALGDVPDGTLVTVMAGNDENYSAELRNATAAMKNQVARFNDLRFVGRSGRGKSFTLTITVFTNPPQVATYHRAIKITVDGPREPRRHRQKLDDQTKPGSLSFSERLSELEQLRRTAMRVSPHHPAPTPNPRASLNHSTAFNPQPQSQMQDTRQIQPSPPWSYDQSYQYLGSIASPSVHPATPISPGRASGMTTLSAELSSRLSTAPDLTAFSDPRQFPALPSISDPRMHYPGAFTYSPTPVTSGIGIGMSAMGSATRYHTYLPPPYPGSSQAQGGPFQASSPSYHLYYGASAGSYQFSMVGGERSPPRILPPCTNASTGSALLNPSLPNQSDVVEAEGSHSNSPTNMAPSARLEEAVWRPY
Target sequence (Q13951 whole entry, looked up): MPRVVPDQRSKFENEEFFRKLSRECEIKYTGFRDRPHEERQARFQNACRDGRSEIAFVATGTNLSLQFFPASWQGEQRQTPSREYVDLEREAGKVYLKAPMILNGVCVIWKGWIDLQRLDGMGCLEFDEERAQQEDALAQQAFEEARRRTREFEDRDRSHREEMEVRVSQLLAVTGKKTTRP
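Bead-based AlphaScreen assay; binding partners His-tagged CBF-beta and biotinylated RUNX1 at 30 nM each. Compound exposure 15 min after a 20-min protein preincubation; bead step 90 min; all steps at room temperature.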
PNC assembly inh: High Content Assay for Compounds that inhibit the Assembly of the Perinucleolar Compartment; PC3M PTB-GFP, PNC prevalence imaging, 16 h; stronger effect = lower value; activity change (PNC), negative = inhibition, % at 10 µM; 140,000 compounds, 3.1% hits;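 active = readout at or below -70, meaning at least 70% loss of cells showing the perinucleolar compartment, a nuclear body marking cancer cells; inconclusive = readout between -30 and a set limit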;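 also: plate controls were DMSO wells for no effect and camptothecin positive control wells for full effect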
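Compounds are pinned in duplicate onto adhered PC3M cells stably expressing GFP-tagged PTB and incubated 16 h at 37 C. Cells are then fixed, nuclei stained with Hoechst, and PNC-positive cells counted.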
HTT ATP protect: qHTS Multiplex Assay to Identify Dual Action Probes in a Cell Model of Huntington: Cytoprotection (ATP). PC12 HTT-Q103 induced, cytoprotection, ATP luminescence, 40 h. Potency, µM (top dose mostly 56.4 µM), without a hit: cytoprotection (ATP increase), usual class: activators. 230,000 compounds, 0.14% hits. AID 1471, 2008; also: potency is read from the fitted curve at half-maximal effect; % of control where 0% means no effect; nearly all actives have a fitted effect of over 45% in size
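Readout: ATPlite luminescence (ATP level). Model: stable PC12, inducible Htt exon1 Q103-GFP. Inducer: tebufenozide, 100 nM final. Compounds: dose series. No G418 in medium.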
* marks the source's active call; other numbers are inactive results; ? = inconclusive; · = no result given; [ ] = another dose, or the depositor's remark. Shown are actives, neighbours in structure and some others; about 11% of the full set was active somewhere. Unless noted, calls follow the shape of the dose curve; as a rule, active = well fitted curve in the direction sought with a large enough effect; inconclusive = small, poorly fitted or top-dose-only effect, or another doubt; inactive = no such curve, though single readings can be large; an effect the other way counts as inactive or inconclusive.

SMILES | HttQ103 aggreg | HPGD inh | ALDH1A1 block | CBFb-RUNX1 inh | PNC assembly inh | HTT ATP protect
O=C(CCCN1C(=O)/C(=C/c2ccccc2Cl)SC1=S)NNC(=O)c1ccc(Cl)cc1 | -20%[9.22 µM] | · | · | -1% | · | 8%[10 µM]
O=c1[nH]c(CSc2nc(-c3ccccc3)cs2)nc2ccccc12 | 2% | -14% | ? | -5% | 16 | 15%[10 µM]
COC(=O)C1=C(C)OC(N)=C(C#N)C1c1c(C)nn(-c2ccccc2)c1Cl (configuration not stated) | 10% | ? | -7% | 7% | 24 | -19%
CC1=Nc2cc(Cl)ccc2Oc2ccccc21 | -5% | · | -3% | 10% | · | -39%
O=C1/C(=C/c2ccccc2)Nc2ccccc21 | ? | 18µM* | -8% | 11% | 25 | -85%
CC(SCc1ccccc1)C(=O)Nc1ccc(F)cc1 (configuration not stated) | -1% | · | -10% | 11% | · | ·
Nc1cc(N)nc(SCc2cc(=O)oc3cc4c(cc23)CCC4)n1 | 14% | -20% | ? | -7% | 32 | -15%[0.074 µM]
Cc1cc(C)nc(NS(=O)(=O)c2ccc(NC(=O)c3ccc4c(c3)OCO4)cc2)n1 | 7%[9.22 µM] | ? | 25µM* | -2% | -26 | 0%[10 µM]
CCOC(=O)C(C)Sc1ncnc2nc[nH]c12 (configuration not stated) | 17% | 0% | -3% | 1% | -9 | 22%[10 µM]
COc1ccc(OC)c(NC(=O)CSc2nnc(CNC(=O)COc3ccc(Cl)cc3)o2)c1 | 4% | -14% | 20µM* | 10% | ? | -4%
Oc1ccc(/C=N/Nc2nccnc2Cl)c(O)c1 | -30%[9.22 µM] | 28µM* | ? | 2% | 53 | 0%
O=C(O)CCN1C(=O)/C(=C/c2ccc(-c3nc4ccccc4s3)o2)SC1=S | 18% | 13µM* | 3.5µM* | -1% | -14 | -4%
O=C(c1cc(COc2c(F)cccc2F)on1)N1CCC(c2ccncc2)CC1 | 20µM* | · | ? | 7% | · | -35%
Cn1c(=NC(=O)CCl)sc2ccccc21 | 16%[9.22 µM] | -12% | 0.71µM* | 6% | ? | -119%
Nc1ccnc(C(F)(F)F)c1C(=O)c1ccccc1 | ? | -9% | -7% | 3% | -82* | 8%[0.074 µM]
COc1ccc(CC(=O)NCc2cccs2)cc1 | -11% | -28% | 3% | 4% | 0 | -14%
Cc1cc(C)c(C(=O)COC(=O)c2cc([N+](=O)[O-])ccc2NCCO)cc1C | 0.014µM* | -10% | -4% | -4% | 2 | ·
Cc1cccc(CCNC(=O)C2CCC(CNS(=O)(=O)c3cccs3)CC2)c1 (configuration not stated) | 1% | · | 1.8µM* | 2% | · | -38%
COC(=O)CC1C(C)(C)C(=O)C2CC3C4=CC(=O)OC(c5ccoc5)[C@]4(C)CCC3[C@@]1(C)C2=O (some centres not stated) | · | -5% | -2% | 9% | · | -3%
CCN(CC)c1ccc(/C=N/N2C(=O)c3ccccc3C2=O)cc1 | 10% | -19% | ? | -5% | -9 | ·
CC1CCN(c2nc3ccc(C(=O)N4CCN(Cc5ccc6c(c5)OCO6)CC4)cc3s2)CC1 | ? | 18µM* | ? | -11% | -19 | -102%
O=S1(=O)C=C(Oc2ccc(F)cc2)c2ccccc21 | -24% | -15% | ? | 8% | 14 | -6%
O=C(Nc1cccnc1)C1(F)C(F)(F)C(F)(F)C(F)(F)C(F)(F)C1(F)F | 6.3µM* | -9% | -1% | 3% | -20 | -54%
COc1ccccc1C1/C(=C(/O)c2ccc(C)cc2)C(=O)C(=O)N1CCN1CCOCC1 (configuration not stated) | 6% | 0% | ? | 7% | ? | 13%[10 µM]
O=C(NCc1ccco1)c1cccnc1-c1nc2ccccc2s1 | 6% | 16µM* | 8.9µM* | -4% | -11 | -19%[0.074 µM]
SMILES | HttQ103 aggreg | HPGD inh | ALDH1A1 block | CBFb-RUNX1 inh | PNC assembly inh | HTT ATP protect
CCN1C(=O)C(CC(=O)Nc2ccc(OC)cc2)N(CCc2ccc(F)cc2)C1=S (configuration not stated) | ? | · | 14µM* | 8% | · | -82%
CCOC(=O)CC1C(=O)NCCN1S(=O)(=O)c1ccc(Cl)cc1 (configuration not stated) | 3% | -15% | ? | 1% | 44 | 25%
Cc1ccc(S(=O)(=O)/N=C(/c2ccc(F)cc2)N2CCCC2)cc1 | -10% | · | -9% | 0% | · | -31%
C=CCn1c(SCC(=O)NCc2ccc3c(c2)OCO3)nnc1-c1cccnc1 | 19% | · | 4% | 0% | · | -22%
CCCOc1cc(C)nc(-c2ccccc2O)n1 | ? | · | 10µM* | 20% | -19 | -30%
CCCCn1c(SCC(=O)OCC)nc2c1c(=O)[nH]c(=O)n2C | 11% | ? | 13µM* | 0% | -119* | -2%
Fc1ccccc1Nc1nc2c(s1)CCc1ccccc1-2 | -4% | 22µM* | 5% | -8% | -23 | ·
COc1ccc(C2=NC(=O)/C(=C\c3cc(OC)c(OC)c(OC)c3)O2)cc1 | 11% | -22% | 6% | 3% | ? | -6%[1.9 µM]
Brc1ccc(-c2nnc3sc(CN4CCC5(CC4)OCCO5)cn23)cc1 | -25% | ? | -7% | 7% | 20 | 12%[10 µM]
CCOc1ncccc1C(=O)OCC(=O)c1ccc(Cl)s1 | 9% | 20µM* | ? | 12% | -12 | -10%
CC(=O)c1cccc(NC(=O)Nc2ccc(C(=O)N3CCCC3)cc2)c1 | ? | 1.1µM* | 14µM* | 10% | -3 | -15%[10 µM]
CC(C)CN=Cc1c(O)c([N+](=O)[O-])cc2oc3c(c12)CCCC3 | -8% | -15% | 28µM* | 6% | 0 | -16%[1.9 µM]
Cc1ccc(S(=O)(=O)N(C)CC(=O)N2CCCC2)cc1 | -6% | -13% | 3.5µM* | 4% | 1 | 0%[10 µM]
Cc1nc2c(=O)n(C)c(=O)n(C)c2nc1Cl | 10µM* | ? | ? | -15% | 0 | -90%[10 µM]
CC(=O)c1cnc2ncnn2c1C | 1% | -4% | 7% | 12% | -113* | ·
CCOC(=O)c1ccc(-c2cc(C)no2)[nH]1 | -7% | -8% | -4% | 7% | 21 | ·
COc1ccc(CCCC(=O)NCc2ccccc2)cc1C | -7% | 16µM* | -12% | 0% | -22 | -14%[10 µM]
FC(F)(F)c1cc(NC(=S)N2c3ccccc3-n3cccc3[C@H]2c2cccnc2)cc(C(F)(F)F)c1 | · | ? | ? | · | · | 12%[10 µM]
